This is a sample that favours compounds with a hit; in the whole collection about 17% have one here.
DT40 TDP1 no CPT = qHTS for Inhibitors of human tyrosyl-DNA phosphodiesterase 1 (TDP1): qHTS in cells in absence of CPT; 15% of 420,000 active; DT40 Tdp1-/- hTDP1 cells, no CPT, ATP luminescence, 48 h; Potency, µM (doses to about 46.2 µM), for inactives: at the highest dose activity change, negative = growth inhibition, actives largely listed as inhibitors; note: % is set by controls: 0 for no effect and ±100 for the full control effect; nearly all actives have a fitted effect of over 55% in size
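DT40 Tdp1-/-;hTDP1 cells, no CPT (DMSO vehicle only), 400 cells/well; compounds pin-transferred; ≥48 hr, 37 °C; CellTiter-Glo 30 min RT dark, luminescence read.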
TGFb SMAD3 inh = blocks TGF-b signaling | 1.2% of 410,000 active | Potency, µM (doses to about 46.1 µM), for inactives: top-dose activity, negative = inhibition, actives largely listed as inhibitors | HepG2 CAGA-GFP TGF-b/SMAD3 reporter, GFP fluorescence, 18 h; TGF-beta stimulated, 500 pg/mL final; note: % is set by controls: 0 for no effect and ±100 for the full control effect; nearly all actives have a fitted effect of over 65% in size
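First, reporter cells (HEPG2 CAGA-GFP) rested 2 h at 37 degrees C. Next, compounds were pinned in and TGF-beta added to 500 pg/mL final. After 18 h, GFP was imaged per cell and summed per well.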
ATXN2 expr inh = inhibitors of ATXN2 expression; HEK-293 ATXN2-luciferase reporter, luminescence, 24 h; 0.72% of 360,000 active; Potency, µM (highest dose often 57 µM), for inactives: at the top dose activity change, negative = inhibition, usual class: inhibitors; note: % is set by controls: 0 for no effect and ±100 for the full control effect; nearly all actives have a fitted effect of over 55% in size
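ATXN2-luciferase reporter cells (luciferase flanked by upstream and downstream ATXN2 gene portions) were treated 24 h at 37 °C with compounds at up to 57 uM. SteadyGlo luminescence gave expression; GF-AFC fluorescence gave viability.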
HepG2 viability = HepG2 cytotoxicity, counter-screen for TGF-b inhibitors; 0.76% of 410,000 active; HepG2 CAGA-GFP viability, ATP luminescence, 18 h; Potency, µM (highest dose often 46.1 µM), inactives show at the highest dose activity change, negative = cytotoxicity, actives largely listed as cytotoxic
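HepG2 CAGA-GFP cells (1000/well, DMEM with 1% FBS) received compound, then TGF-beta at 500 pg/mL final, and were incubated 18 hours at 37 degrees C. Viability was read by CellTiter-Glo luminescence. Media-only wells were set as complete cell-killing and DMSO as no toxicity.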
TDP1 cell CPT = DT40-hTDP1 cell growth loss with CPT; chicken DT40 Tdp1-/-;hTDP1 cells + 20 nM CPT, ATP luminescence, 48 h; Potency, µM (highest dose often 46.2 µM), without a hit: at the top dose activity change, negative = growth inhibition, usual class: inhibitors; AID 686979; 12% of 420,000 active; note: % is set by controls: 0 for no effect and ±100 for the full control effect; nearly all actives have a fitted effect of over 55% in size
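Chicken DT40 Tdp1-/- cells stably complemented with human TDP1 were seeded at 400 cells/well in medium containing 20 nM camptothecin, exposed to pin-transferred compounds, and grown at 37 °C for at least 48 hr. Viability was read as ATP luminescence.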
S2 tox = viability counter-screen for ATXN expression inhibitors | S2 cells (HEK-293 line with an ATXN2-luciferase reporter) viability, CellTiter-Fluor protease fluorescence, 24 h | Potency, µM (doses to about 56.7 µM), usual class: cytotoxic | 0.49% of 400,000 active | AID 651635; note: nearly all actives have a fitted effect of over 40% in size
Active calls of the source: *; i = inactive; ? = inconclusive; / = no result given; [ ] = another dose, or the depositor's remark. Calls come from the whole dose curve; as a rule, active = well fitted curve in the direction sought with a large enough effect; inconclusive = small, poorly fitted or top-dose-only effect, or another doubt; inactive = no such curve, though single readings can be large; an effect the other way counts as inactive or inconclusive. Potency is the fitted concentration of half-maximal effect.

SMILES	DT40 TDP1 no CPT	TGFb SMAD3 inh	ATXN2 expr inh	HepG2 viability	TDP1 cell CPT	S2 tox
Cc1cccc(N2CCN(C(=O)CCNS(=O)(=O)c3cccs3)CC2C)c1 (centres undefined)	21µM*	-2%	8%	-5%	?	i
CCN1CCN(c2ccc(S(=O)(=O)N3CCCCC3)cc2NC(=O)c2cc3ccccc3o2)CC1	16µM*	22%	-4%	4%	?	i
CN(C)c1ccc(/C=C/c2c[n+](C)cc3ccccc23)cc1	0.28µM*	13µM*	/	-25%	0.35µM*	/
O=C(NCC1CCCO1)c1ccc(NC(=O)c2cccc([N+](=O)[O-])c2)cc1 (centres undefined)	?	7%	-13%	1%	-28%	i
COc1ccc(S(=O)(=O)NCc2ccc3c(c2)CCN3C(=O)c2ccc(C)cc2)cc1Cl	16µM*	-9%	/	-28%	21µM*	/
COc1ccc(N/C=C/C(=C(C#N)C#N)N(C)C)cc1	-3%	-3%	19%	-15%	-18%	i
CC(CC(=O)Nc1ccc2c(c1)c(=O)n(C)n2-c1cccs1)c1ccccc1 (centres undefined)	12µM*	8%	-4%	-5%	13µM*	?
COC(=O)c1ccc(NC(=S)NC(=O)c2cc(-c3ccccc3)nc3ccccc23)cc1	?	0%	-3%	-24%	?	i
C[C@@H]1CN([C@@H](C)CO)C(=O)c2cc(/C=C/c3ccccc3)cnc2O[C@@H]1CN(C)S(=O)(=O)c1ccc(F)cc1	-14%	3%	-4%	-1%	-8%	i
COc1ccc(C(=O)Nc2ccc3nc(SCC(=O)N4CCCc5ccccc54)sc3c2)cc1	18µM*	?	/	-26%	9.2µM*	/
Fc1ccccc1N1CCN(C2CCN(Cc3c[nH]c4ccccc34)CC2)CC1	?	1%	-9%	-1%	16µM*	i
COc1ccc(/C(C)=N/NC(=O)c2ccncc2)cc1[N+](=O)[O-]	-4%	-1%	13%	1%	2%	i
CCC1CO/C(=C(\C(Cl)=C(Cl)Cl)[N+](=O)[O-])N1 (centres undefined)	-2%	2%	-6%	-16%	3%	i
CC[N+]1(CC)CC2=Cc3c(ccc4ccccc34)CC2C1 (centres undefined)	21µM*	22%	2%	2%	?	i
COc1ccc(OC)c(NC(=O)CSc2ncnc3c2cnn3-c2ccccc2Cl)c1	1.3µM*	-33%	-32%	3%	2.1µM*	i
O=C(CCN1C(=O)C2C3CC(C(Br)C3Br)C2C1=O)OCC(=O)c1cccc([N+](=O)[O-])c1 (centres undefined)	-14%	-4%	3%	2%	4%	i
CC(=O)N1CCC2(CCCN(c3ccccn3)C2)CC1	-15%	/	/	/	?	/
O=[N+]([O-])c1cnc(Nc2ccc(Cl)cn2)c([N+](=O)[O-])c1	?	?	-11%	-92%	?	?
CN(C)CCN(C(=O)/C=C/c1cccs1)c1nc2ccc(F)cc2s1	18µM*	?	-20%	-54%	21µM*	?
CCOC(=O)C1(CCc2ccccc2)CCN(Cc2ccc(OC)cc2)CC1	9%	-10%	-6%	-1%	-14%	i
COc1ccc(N2CCN(C(=O)CSc3nnc4c(C)cc5cc(C)ccc5n34)CC2)cc1	?	9%	-11%	-1%	?	i
CCC(C)NC(=O)C1=CC(c2ccc3c(c2)OCO3)=NS(=O)(=O)N1C (centres undefined)	-13%	-22%	-6%	1%	8%	i
COc1ccc(/C=N/NC(=O)CN(CCc2ccccc2)S(=O)(=O)c2ccc(NC(C)=O)cc2)cc1OC	?	7%	8%	-10%	?	i
CCCn1c(C)cc(C(=O)CN2C(=O)c3ccccc3S2(=O)=O)c1C	9.2µM*	14%	/	-8%	?	i
O=C1S/C(=C\C=C\c2ccco2)C(=O)N1c1ccc(O)cc1	?	19%	46%	-12%	18µM*	i
SMILES	DT40 TDP1 no CPT	TGFb SMAD3 inh	ATXN2 expr inh	HepG2 viability	TDP1 cell CPT	S2 tox
Cc1cc2nc(CCN(C(=S)NCC(C)C)C3CCCC3)[nH]c2cc1C	23µM*	-10%	?	-34%	?	?
Cc1cc(N2CCN(S(=O)(=O)c3ccc(Cl)cc3)CC2)c2ccccc2n1	21µM*	14µM*	?	10µM*	23µM*	?
Cc1ccc(Sc2ncccc2COC(=O)NC(C)C)cc1	?	9%	39%[11.3 µM]	0%	-3%	i
CN(Cc1ccccc1Cl)C(=O)c1cnccc1C(F)(F)F	?	24%	-11%	9%	-3%	i
Cc1ccc(C(Nc2ccccn2)c2ccc3cccnc3c2O)cc1 (centres undefined)	5.8µM*	?	?	-22%	21µM*	?
Cn1c(=O)c(=O)n(C)c2cc(S(=O)(=O)NCc3ccc(Cl)cc3)ccc21	?	5%	/	-18%	16µM*	i
COc1cc(CN2CCCC(CO)(Cc3ccccc3C)C2)cc2c1OCO2 (centres undefined)	?	-28%	-9%[11.3 µM]	-1%	15µM*	i
CN(CC(=O)NCc1ccc(F)cc1)CC(=O)Nc1ccc(Cl)c(C(F)(F)F)c1	21µM*	?	?	-29%	23µM*	?
CC(C)c1ccc(C(O)P(=O)(OC2CCCCC2)OC2CCCCC2)cc1 (centres undefined)	?	?	/	-133%	?	32µM*
O=C(Nc1nc2ccc(C(=O)N3CCCCC3)cc2s1)C1CCCCC1	4.1µM*	3%	16%	-2%	2.6µM*	i

Screens: PubChem, National Center for Advancing Translational Sciences (NCATS)
